This passage reports viability results from PubChem BioAssay AID999 (SRMLSC, 2007).

Calls of active or inactive are those of the source.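 How the source made its calls: active means viability at or below 21.59%, 3 SD under the median of tested compounds; inactive means the rest.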

The assay in a line: growth suppression of PTEN-null HCT116 cells, cell-based, validation, diverse DP compound set (AID 999).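 Further: 100% = median luminescence of untreated cell control wells and 0% = no signal.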 To be noted: CellTiter-Glo, 60 h, at 10 µM, hits give low values.
As for `COc1ccc(CCN2CCC(Nc3nc4ccccc4n3Cc3ccc(F)cc3)CC2)cc1`, the viability is 16.6% (active).

`Cc1c(C)c2c(c(C)c1O)CCC(C)(COc1ccc(CC3SC(=O)NC3=O)cc1)O2` (stereo unspecified): the viability was 79.8% (inactive).

In the case of `COc1ccc(/C=C/c2cc(OC)cc(=O)o2)cc1`, the viability is 85.2% (inactive).

Consider `CC[N+](CC)(CC)CC(=O)Nc1c(C)cccc1C`, for which the viability was 105% (inactive).

As to `CC1=C(/C=C/C(C)=C/C=C/C(C)=C/C(=O)O)C(C)(C)CCC1`, the viability is 93.7% (inactive).

As for `COc1ccc2c3c1O[C@H]1C[C@@H](O)C=C[C@@]31CCN(C)C2`, the viability was 91.7% (inactive).

On to `COC(=O)C1=C(C)NC(C)=C(C(=O)OCCNCc2ccccc2)C1c1cccc([N+](=O)[O-])c1` (stereo unspecified), for which the viability is 65.3% (inactive).

Take `Clc1ccc2ncnc(NCc3ccc4c(c3)OCO4)c2c1`: the viability is 83.1% (inactive).

Turning to `O=c1[nH]cnc2ccccc12`, the viability was 82.7% (inactive).

As to `C[C@@H]1C(=O)O[C@@H]2CC34C5CC(C(C)(C)C)[C@]36C(O)C(=O)O[C@@H]6O[C@@]4(C(=O)O5)[C@@]12O` (stereo partly specified), the viability is 53.4% (inactive).

Take `CCC[C@@H]1C[C@@H](C(=O)NC(C(C)Cl)[C@H]2O[C@H](SC)[C@H](O)[C@@H](O)[C@H]2O)N(C)C1` (stereo partly specified): the viability was 100% (inactive).

Regarding `C=C(C)[C@H]1CC=C(CO)CC1`, the viability was 96% (inactive).

Consider `CCOC(=O)c1ncn2c1CN(C)C(=O)c1cc(F)ccc1-2`, for which the viability is 95.3% (inactive).

`CCC(C)CCCCC(=O)N[C@@H](CCN)C(=O)N[C@H](C(=O)N[C@@H](CCN)C(=O)N[C@H]1CCNC(=O)C([C@@H](C)O)NC(=O)[C@@H](CCN)NC(=O)[C@H](CCN)NC(=O)[C@H](CC(C)C)NC(=O)[C@@H](CC(C)C)NC(=O)[C@H](CCN)NC1=O)[C@@H](C)O` (stereo partly specified): the viability is 96% (inactive).

As for `CN1CCN(C2Cc3ccccc3Sc3ccc(S)cc32)CC1` (stereo unspecified), the viability is 50.3% (inactive).

For `O=c1[nH]cc(F)c(=O)[nH]1`, the viability was 58.9% (inactive).

`COc1ccc2cc([C@H](C)C(=O)O)ccc2c1`: the viability was 85.6% (inactive).

On to `C=C(CCC12O[C@H](C(=O)O)[C@@](O)(C(=O)O)[C@](C(=O)O)(O1)[C@H](OC(=O)/C=C/[C@@H](C)C[C@@H](C)CC)[C@H]2O)[C@@H](OC(C)=O)[C@H](C)Cc1ccccc1`, for which the viability is 98.3% (inactive).

In the case of `Nc1nc2ncc(CNc3ccc(C(=O)NC(CCC(=O)O)C(=O)O)cc3)nc2c(=O)[nH]1` (stereo unspecified), the viability is 99.5% (inactive).

Regarding `C[C@@H]1C[C@@H]([C@@H](C)CC2CC(=O)NC(=O)C2)C(=O)[C@@H](C)C1`, the viability is 30.2% (inactive).

Turning to `NCC(=O)N[C@@H](CCCN=C(N)N)C(=O)NCC(=O)N[C@@H](CC(=O)O)C(=O)N[C@@H](CC(N)=O)C(=O)N1CC[C@@H](C(=O)O)C1`, the viability was 98% (inactive).

Consider `CCCC[C@@H](C=O)NC(=O)[C@H](CC(C)C)NC(=O)[C@H](CC(C)C)NC(C)=O`, for which the viability was 15.1% (active).

In the case of `C[C@H](CS)C(=O)N1CCC[C@H]1C(=O)O`, the viability is 93.9% (inactive).

As to `COC(=O)CCc1c(C)[nH]c(C(=O)OCc2ccccc2)c1C`, the viability is 97.7% (inactive).

For `C=C1C(=O)[C@]23[C@H](O)[C@H]1CC[C@H]2[C@@]12COC3(O)[C@H](O)[C@@H]1C(C)(C)CC[C@@H]2O`, the viability was 76.4% (inactive).

In the case of `CC(=O)N[C@H]1C(O[C@@H]2O[C@H](C[C@@H](O)[C@H]3O[C@@H](N4CCC(=O)NC4=O)[C@H](O)[C@@H]3O)[C@H](O)[C@H](O)[C@H]2NC(=O)/C=C/CCCCCCCCCCC(C)C)OC(CO)[C@@H](O)[C@@H]1O` (stereo partly specified), the viability was 52.8% (inactive).

As to `C=CC1(C)CC(=O)C2(O)C(C)(O1)C(OC(C)=O)C(O)C1C(C)(C)CCC(O)C12C` (stereo unspecified), the viability is 85.5% (inactive).

For `Cc1ccc(Cl)c(Nc2ccccc2C(=O)O)c1Cl`, the viability is 98.1% (inactive).

Regarding `Cc1cc2c(C(C)C)c(O)c(O)c(C=O)c2c(O)c1-c1c(C)cc2c(C(C)C)c(O)c(O)c(C=O)c2c1O`, the viability was 13% (active).

For `COc1ccc2cc1Oc1ccc(cc1)C[C@H]1c3c(cc4c(c3Oc3cc5c(cc3OC)CCN(C)[C@@H]5C2)OCO4)CCN1C`, the viability is 37.8% (inactive).

`CCC(C)C(O)C(C)C(=O)C(C)/C=C(\C)CC(C)C1OC(=O)C1CC` (stereo unspecified): the viability was 97.1% (inactive).

The viability is a read-out of living cells in per cent, often relative to untreated cells.
